From PubChem
mcGAS inh: mouse cGAS inhibition by luminescence; Q8C6L5; recombinant cGAS, Kinase-Glo ATP depletion luminescence; inhibition, % at 12.5 µM; actives 0.15% (n = 160,000); AID 1259399;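 note: 0% = negative control wells and 100% = reference inhibitor with no enzyme activity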
Target sequence (Q8C6L5 whole entry, looked up): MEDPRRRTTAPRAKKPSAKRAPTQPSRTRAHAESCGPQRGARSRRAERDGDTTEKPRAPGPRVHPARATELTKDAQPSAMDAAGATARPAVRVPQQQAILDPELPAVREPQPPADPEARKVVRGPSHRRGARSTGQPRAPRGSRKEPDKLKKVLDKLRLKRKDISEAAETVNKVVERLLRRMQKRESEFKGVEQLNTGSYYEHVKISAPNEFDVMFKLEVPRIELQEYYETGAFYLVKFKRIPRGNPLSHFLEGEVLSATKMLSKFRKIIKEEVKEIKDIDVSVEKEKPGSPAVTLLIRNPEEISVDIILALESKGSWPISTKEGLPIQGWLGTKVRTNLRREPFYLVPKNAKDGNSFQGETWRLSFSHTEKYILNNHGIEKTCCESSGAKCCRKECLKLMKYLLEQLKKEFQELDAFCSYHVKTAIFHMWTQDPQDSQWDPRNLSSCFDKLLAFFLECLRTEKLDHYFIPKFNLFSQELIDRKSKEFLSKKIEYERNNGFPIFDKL
hcGAS inh: inhibitors of human cGAS | actives 0.081% (n = 290,000) | Q8N884 | recombinant h-cGAS, ATP depletion, Kinase-Glo luminescence | inhibition, % at 12.5 µM | AID 1259398;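 note: 0% = vehicle reaction and 100% = reaction without DNA for no activity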
NPYLR7 agonist: activates Aedes aegypti NPYLR7 receptor. HEK293T NPYLR7/Galpha15, GCaMP6s calcium fluorescence. activation, % at 10 µM. actives 0.15% (n = 270,000). AID 1259423; in the data active = activation above about 40%;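 note: 0% = vehicle and 100% = reference agonist at the receptor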
Active calls of the source: *; nt = no result shown; ! = not active in a repeat. This is a sample that favours compounds with a hit; in the whole collection about 0.28% have one here. Cut-off read from the data, not from the text of the source, unless noted: active = inhibition above about 40%; inactive = the rest.

SMILES	mcGAS inh	hcGAS inh	NPYLR7 agonist
CCOC(=O)CN1C(=O)SC(=Cc2ccc(Br)o2)C1=O	-5	-8	-2
N#CC(C(=O)C(F)(F)F)c1nc2ccccc2s1 (stereo unspecified)	nt	44*	1
O=C(CCl)c1ccc(NC(=O)c2ccco2)cc1	78*	-6	10
C=CC[n+]1c(C=Cc2ccc(N(C)C)cc2)ccc2ccccc21	-23	-60	0
CC(C)NCC(O)c1ccc(O)c(O)c1 (stereo unspecified)	-4	-1	15
COC(=O)[C@@H](NC(=O)c1cnc(N(C)C)nc1C)C1CC1	-16	-5	26
O=c1[nH]c(CCl)nc2c1cnn2Cc1ccccc1	54*	-9	12
COc1cc(NC(=O)c2ccco2)c(OC)cc1Cl	nt	-11	24
CC(C)N=C(N)N=C(N)Nc1ccc(Cl)cc1	nt	-4	6
CN1CCN(CCC(F)(F)F)CC12CCN(C(=O)COc1ccccc1)CC2	-13	-2	19
Cc1cc(C)c(S(=O)(=O)NCCOc2cc(N3CCCC3)ncn2)cc1C	nt	-3	1
CC(C)(C)NN=Cc1cc(Br)c(O)c(Br)c1	75*	7	4
O=C(CN1CCC(CCc2ccccc2)CC1)Nc1[nH]nc2ncccc12	nt	-3	nt
O=C(O)CN1C(=O)/C(=C\c2ccc(O)cc2)SC1=S	nt	-5	59*
CCCOCCNC(=O)c1c(C)noc1-c1cccc(C(F)(F)F)c1	3	-3	1
Cc1nn(C)c(Cl)c1C(=O)NC(C)c1ccc(-c2ccccc2)cc1 (stereo unspecified)	nt	-5	3
Cc1cc(C)nc(SCc2cc(=O)c(OC(=O)Cc3ccc(Cl)cc3)co2)n1	31	-1	-10
CN(Cc1cc(-c2ccccc2)on1)C(=O)C1CC2(CCNCC2)CN1 (stereo unspecified)	-13	-9	6
Nc1ncnc2c1ncn2C1OC(COP(=O)(O)OP(=O)(O)OP(=O)(O)OP(=O)(O)OCC2OC(n3cnc4c(N)ncnc43)C(O)C2O)C(O)C1O (stereo unspecified)	-1	2	20
COc1cccc(-c2nc3ccccn3c2NC(C)(C)CC(C)(C)C)c1	-7	-5	4
N#CC1C(=N)Oc2cc(O)ccc2C1c1ccncc1 (stereo unspecified)	-1	-8	85*
COc1ccc(C=C2Oc3cc(O)ccc3C2=O)c(OC)c1	nt	-8	34
O=S(=O)(Nc1nc2n(n1)C(c1ccccc1)CC(c1ccccc1)=N2)c1ccccc1 (stereo unspecified)	-3	-9	25
CN1C(=S)N(c2ccc3c(c2)OCO3)C(=O)/C1=C\c1cccc(OCCO)c1	-3	-1	34
CCc1nn(C(C)C(=O)NC(C)CCc2ccco2)c(=O)c2cc3occc3n12 (stereo unspecified)	-3	-4	68*
SMILES	mcGAS inh	hcGAS inh	NPYLR7 agonist
CCCCOc1ccc(S(=O)(=O)N2CCN(C3c4ccccc4CCc4ccccc43)CC2)cc1	1	2	2
O=c1oc(/C=C/c2ccco2)nc2ccc(Br)cc12	45*	20	-12
c1ccc(C2=Nc3ncnn3C(c3ccccc3)C2)cc1 (stereo unspecified)	1	5	1
Nc1ncn([C@@H]2O[C@H](CO)[C@@H](O)[C@H]2O)c(=O)n1	-4	4	46*!
Clc1cccc(Nc2cc3c(cn2)ncn3-c2ccccc2)c1	-6	-6	36
CCOC(=O)C1=C(N2CCOCC2)CC(c2ccc(C)cc2)(C(F)(F)F)NC1=O (stereo unspecified)	nt	-8	3
CCC(N=C1CC(=O)OC12CCCCC2)C12CC3CC(CC(C3)C1)C2 (stereo unspecified)	1	7	nt
O=[N+]([O-])c1ccc(OC2=NS(=O)(=O)c3cc([N+](=O)[O-])ccc32)cc1	-5	-8	9
N#CC1C(=N)Oc2cc(O)ccc2C1c1cccs1 (stereo unspecified)	-1	-4	11
Nc1cccc(NC(=O)c2cccc(S(=O)(=O)Nc3cccc(N)c3)c2)c1	-4	-3	12
CCN(CC)C1=CC2=CC(=C(C#N)C#N)CCC2CC1 (stereo unspecified)	-2	0	615*
COc1ccc(C2CCN(S(=O)(=O)C3CC3)C2)cc1 (stereo unspecified)	nt	-11	-3
CC1=NN(c2cccc(C(=O)O)c2)C(=O)/C1=C\c1ccc(-c2cc([N+](=O)[O-])ccc2O)o1	8	5	-17
N#CC(=Cc1ccccc1I)c1ccccn1	-4	-4	-1
CC(C)CCCC1CN(C(=O)c2ccc3c(c2)OCO3)CCO1 (stereo unspecified)	nt	-8	10
COc1cccc2c1C(=O)c1c(O)c3c(c(O)c1C2=O)C[C@@](O)(C(=O)CO)C[C@@H]3OC1C[C@H](N)[C@H](O)[C@H](C)O1 (stereo partly specified)	nt	57*	nt
O=C(Nc1nc(SC23CC4CC(CC(C4)C2)C3)ns1)C1CCCO1 (stereo unspecified)	-3	-8	nt
CC(C)(C)c1cc2nc(C(=O)N3CCc4ccccc4C3)cc(-c3ccccc3F)n2n1	1	1	-13
O=C(O)CCc1cccs1	nt	-3	1
O=C(NCCO)c1c(O)c2c([nH]c1=O)CCCC2	nt	-8	5
CC(C)N1CCc2c(sc(NC(=O)CN3C(=O)CCC3=O)c2-c2nc3ccccc3s2)C1	51*	56*	33
O=C(CN1CCc2ccccc2C1)N1N=C(c2ccccc2F)CC1c1ccc(Cl)cc1 (stereo unspecified)	-3	60*	15
C=CCN1C(=O)c2cccc3c(Cl)ccc(c23)C1=O	-5	-3	3
CCOC(=O)N1CCC(NC(=O)c2sc3nc4c(c(C(F)(F)F)c3c2N)CC(C)CC4)CC1 (stereo unspecified)	-4	-6	62*
O=c1c(S(=O)(=O)c2ccc(Cl)cc2)c[nH]c2ccccc12	-4	-9	8
SMILES	mcGAS inh	hcGAS inh	NPYLR7 agonist
CC1=C[C@@H](CC#N)[C@H](C(C)C)C[C@H]1CC(=O)NC(C)C	-8	-7	-7
O=C(C=Cc1ccccc1OC(F)F)c1ccc(F)cc1	43*	-5	-2
O=c1oc2c(-c3ccc(Br)cc3)cc(O)cc2s1	-6	-5	0
CN(C)CCNC(=O)CN1Cc2ccc(N3CCOCC3)nc2C1=O	-4	-3	13
Cc1cc(Br)cc2c1=NC(=O)C=2c1sc(=S)[nH]c1O	94*	5	-2
O=C(c1cccc(Cl)c1)N1CCN(c2nc(Cc3ccccc3)nc3c2cnn3-c2ccccc2)CC1	-7	-8	7
COc1ccc(CN2COc3ccc4c(c3C2)O/C(=C\c2ccncc2)C4=O)cc1OC	7	-2	33
COc1ccc(CCNC(=O)c2ccc(-c3cc(-c4cccc(C(F)(F)F)c4)n[nH]3)cc2)cc1	-9	-11	-2
CCN1C(=Cc2ccc3cc(C)ccc3[n+]2CC)Sc2ccccc21	nt	8	74*
Nc1ccc2oc(=O)[nH]c2c1	-6	-9	2
CC(C)C(C(=O)O)N1C(=O)/C(=C/c2ccc(O)cc2)SC1=S (stereo unspecified)	-5	-3	68*
O=C1SC(Nc2ccc(I)cc2)C(=O)N1c1ccccc1 (stereo unspecified)	-2	-3	63*
Cc1cc(C)n(CCn2ccnc2-c2ccc(-c3ccn[nH]3)s2)n1	-12	-5	1
COc1cccc(CNC(=O)c2ccc(-c3cc(-c4cccc(C(F)(F)F)c4)n[nH]3)cc2)c1	104*	-1	-7
CC1=NN(c2cccc(C(=O)O)c2)C(=O)/C1=C\c1ccc(-c2ccccc2C(=O)O)o1	64*	-6	-4
O=C(C1CCOC1)N1CCC(n2cnc3cc(C(F)(F)F)ccc32)CC1 (stereo unspecified)	-8	-4	8
COCC(=O)Nc1c(C)c(C(C)(C)C)nn1-c1ccccc1	nt	1	-1
Cc1cccc(NC(=O)N(CC2CCOC2)C2CC2)c1 (stereo unspecified)	nt	-14	4
